The campaign covered roughly 5,500 compounds. About 2,000 (36%) were called active. Another 18% or so got no clear call; they are omitted. Cut-off read from the data, not from the text of the source: active = normalized growth mostly below about 0.91 (no sharp cut-off); inconclusive = no clear call, values can overlap the other calls; inactive = mostly above about 0.92. Some of the results follow.
Assay: chemical genetic growth profiling, strain panel (AID 1159580);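 note: tested at 20 µM; growth read once vehicle control cultures reached saturation at 30 °C; 1 = growth at the plate median or of vehicle wells; lower values mean less growth of the strain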
Conditions: growth OD
[1] = S. cerevisiae deletion strains, locus YAL013W, strain DEP1, active compounds read low
[2] = S. cerevisiae deletion strains, locus YDL101C, strain DUN1, active compounds read low
[3] = S. cerevisiae deletion strains, locus YDR150W, strain NUM1, active compounds read low
[4] = S. cerevisiae deletion strains, locus YGR078C, strain PAC10, active compounds read low
[5] = S. cerevisiae deletion strains, locus YHR030C, strain SLT2, active compounds read low
[6] = S. cerevisiae deletion strains, locus YPL241C, strain CIN2, active compounds read low
[7] = S. cerevisiae deletion strains, locus YAR019C, strain CDC15, active compounds read low
[8] = S. cerevisiae deletion strains, locus YBL105C, strain PKC1, active compounds read low
[9] = S. cerevisiae deletion strains, locus YBR135W, strain CKS1, active compounds read low
[10] = S. cerevisiae deletion strains, locus YBR136W, strain MEC1, active compounds read low
[11] = S. cerevisiae deletion strains, locus YBR160W, strain CDC28, active compounds read low
[12] = S. cerevisiae deletion strains, locus YDL017W, strain CDC7, active compounds read low
[13] = S. cerevisiae deletion strains, locus YDL028C, strain MPS1, active compounds read low
[14] = S. cerevisiae deletion strains, locus YDL108W, strain KIN28, active compounds read low
[15] = S. cerevisiae deletion strains, locus YDL132W, strain cdc53, active compounds read low
[16] = S. cerevisiae deletion strains, locus YDL214C, strain PRR2, active compounds read low
[17] = S. cerevisiae deletion strains, locus YDR052C, strain DBF4, active compounds read low
[18] = S. cerevisiae deletion strains, locus YDR054C, strain cdc34, active compounds read low
[19] = S. cerevisiae deletion strains, locus YDR226W, strain ADK1, active compounds read low
[20] = S. cerevisiae deletion strains, locus YDR477W, strain SNF1, active compounds read low
[21] = S. cerevisiae deletion strains, locus YER123W, strain YCK3, active compounds read low
[22] = S. cerevisiae deletion strains, locus YER133W, strain GLC7, active compounds read low
[23] = S. cerevisiae deletion strains, locus YFL009W, strain cdc4, active compounds read low
[24] = S. cerevisiae deletion strains, locus YFL029C, strain CAK1, active compounds read low
[25] = S. cerevisiae deletion strains, locus YFR003C, strain YPI1, active compounds read low
[26] = S. cerevisiae deletion strains, locus YFR019W, strain FAB1, active compounds read low
[27] = S. cerevisiae deletion strains, locus YFR028C, strain CDC14, active compounds read low
[28] = S. cerevisiae deletion strains, locus YGR040W, strain KSS1, active compounds read low
[29] = S. cerevisiae deletion strains, locus YGR052W, strain FMP48, active compounds read low
[30] = S. cerevisiae deletion strains, locus YGR092W, strain DBF2, active compounds read low
[31] = S. cerevisiae deletion strains, locus YHR079C, strain IRE1, active compounds read low
[32] = S. cerevisiae deletion strains, locus YHR082C, strain KSP1, active compounds read low
[33] = S. cerevisiae deletion strains, locus YHR205W, strain SCH9, active compounds read low
[34] = S. cerevisiae deletion strains, locus YIL147C, strain SLN1, active compounds read low
[35] = S. cerevisiae deletion strains, locus YJL095W, strain BCK1, active compounds read low
[36] = S. cerevisiae deletion strains, locus YJL128C, strain PBS2, active compounds read low
[37] = S. cerevisiae deletion strains, locus YJL157C, strain FAR1, active compounds read low
[38] = S. cerevisiae deletion strains, locus YJR016C, strain ILV3, active compounds read low
[39] = S. cerevisiae deletion strains, locus YJR066W, strain TOR1 (second series), active compounds read low
[40] = S. cerevisiae deletion strains, locus YJR066W, strain TOR1, active compounds read low
[41] = S. cerevisiae deletion strains, locus YKL048C, strain ELM1, active compounds read low
[42] = S. cerevisiae deletion strains, locus YKL067W, strain YNK1, active compounds read low
[43] = S. cerevisiae deletion strains, locus YKL101W, strain HSL1, active compounds read low
[44] = S. cerevisiae deletion strains, locus YKL193C, strain SDS22, active compounds read low
[45] = S. cerevisiae deletion strains, locus YKL203C, strain TOR2, active compounds read low
[46] = S. cerevisiae deletion strains, locus YLR113W, strain HOG1, active compounds read low
[47] = S. cerevisiae deletion strains, locus YLR133W, strain CKI1, active compounds read low
[48] = S. cerevisiae deletion strains, locus YLR403W, strain SFP1, active compounds read low
[49] = S. cerevisiae deletion strains, locus YML070W, strain DAK1, active compounds read low
[50] = S. cerevisiae deletion strains, locus YMR001C, strain CDC5, active compounds read low
[51] = S. cerevisiae deletion strains, locus YMR205C, strain PFK2 (second series), active compounds read low
[52] = S. cerevisiae deletion strains, locus YMR277W, strain FCP1, active compounds read low
[53] = S. cerevisiae deletion strains, locus YNL006W, strain LST8, active compounds read low
[54] = S. cerevisiae deletion strains, locus YNL020C, strain ARK1, active compounds read low
[55] = S. cerevisiae deletion strains, locus YNL161W, strain CBK1, active compounds read low
[56] = S. cerevisiae deletion strains, locus YNL183C, strain NPR1, active compounds read low
[57] = S. cerevisiae deletion strains, locus YNL207W, strain RIO2, active compounds read low
[58] = S. cerevisiae deletion strains, locus YNL222W, strain SSU72, active compounds read low
[59] = S. cerevisiae deletion strains, locus YNL307C, strain MCK1 (second series), active compounds read low
[60] = S. cerevisiae deletion strains, locus YOL078W, strain AVO1, active compounds read low
[61] = S. cerevisiae deletion strains, locus YOL136C, strain PFK27, active compounds read low
[62] = S. cerevisiae deletion strains, locus YOR061W, strain CKA2, active compounds read low
[63] = S. cerevisiae deletion strains, locus YOR119C, strain RIO1, active compounds read low
[64] = S. cerevisiae deletion strains, locus YOR231W, strain MKK1, active compounds read low
[65] = S. cerevisiae deletion strains, locus YOR329C, strain SCD5, active compounds read low
[66] = S. cerevisiae deletion strains, locus YPL031C, strain PHO85, active compounds read low
[67] = S. cerevisiae deletion strains, locus YPL153C, strain RAD53, active compounds read low
[68] = S. cerevisiae deletion strains, locus YPL204W, strain HRR25, active compounds read low
[69] = S. cerevisiae deletion strains, locus YPL209C, strain IPL1, active compounds read low
[70] = S. cerevisiae deletion strains, locus YPL256C, strain CLN2, active compounds read low
[71] = S. cerevisiae deletion strains, locus YPR025C, strain CCL1, active compounds read low
[72] = S. cerevisiae deletion strains, locus YPR106W, strain ISR1, active compounds read low
[73] = S. cerevisiae deletion strains, locus YPR111W, strain DBF20, active compounds read low
[74] = S. cerevisiae deletion strains, strain NNK1, active compounds read low
[75] = S. cerevisiae deletion strains, strain TSCII, active compounds read low

Measured: normalized growth

Cn1c(=O)c(-c2ccccc2)c(O)c2ccccc21
active: [1] 0.868 | S. cerevisiae deletion strains, locus YBR229C, strain ROT2, active compounds read low 0.887 | [2] 0.636 | [4] 0.871 | [5] 0.533 | S. cerevisiae deletion strains, locus YJL187C, strain SWE1, active compounds read low 0.826 | S. cerevisiae deletion strains, locus YJR043C, strain POL32, active compounds read low 0.842 | S. cerevisiae deletion strains, locus YJR075W, strain HOC1, active compounds read low 0.881 | S. cerevisiae deletion strains, locus YLR039C, strain RIC1, active compounds read low 0.75 | S. cerevisiae deletion strains, locus YLR058C, strain SHM2 (second series), active compounds read low 0.926 | S. cerevisiae deletion strains, locus YLR085C, strain ARP6, active compounds read low 0.438 | S. cerevisiae deletion strains, locus YLR262C, strain YPT6, active compounds read low 0.81 | S. cerevisiae deletion strains, locus YMR219W, strain ESC1, active compounds read low 0.945 | S. cerevisiae deletion strains, locus YMR263W, strain SAP30, active compounds read low 0.898 | S. cerevisiae deletion strains, locus YNL153C, strain GIM3, active compounds read low 0.878 | S. cerevisiae deletion strains, locus YNL322C, strain KRE1, active compounds read low 0.932 | S. cerevisiae deletion strains, locus YNR030W, strain Alg12, active compounds read low 0.837 | [6] 0.816 | S. cerevisiae deletion strains, locus YPR135W, strain CTF4, active compounds read low 0.442 | S. cerevisiae strains, strain wild type, active compounds read low 0.9
inactive: [3] 0.825 | S. cerevisiae deletion strains, locus YEL061C, strain CIN8, active compounds read low 0.921 | S. cerevisiae deletion strains, locus YGR229C, strain SMI1, active compounds read low 0.953 | S. cerevisiae deletion strains, locus YHR087W, strain rtc3, active compounds read low 0.99 | S. cerevisiae deletion strains, locus YKL190W, strain CNB1, active compounds read low 0.942 | S. cerevisiae deletion strains, locus YML094W, strain GIM5, active compounds read low 0.968 | S. cerevisiae deletion strains, locus YMR307W, strain GAS1, active compounds read low 0.767 | S. cerevisiae deletion strains, locus YNL298W, strain CLA4 (second series), active compounds read low 0.84 | S. cerevisiae deletion strains, locus YOL006C, strain TOP1, active compounds read low 0.881 | S. cerevisiae deletion strains, locus YPL055C, strain LGE1, active compounds read low 0.907

O=c1c(-c2ccccc2)c(O)c2cccc3c4ccccc4n1c23
active: [7] 0.117 | [8] 0.121 | [9] 0.13 | [10] 0.148 | [11] 0.215 | [12] 0.154 | [13] 0.142 | [2] 0.226 | [14] 0.247 | [15] 0.167 | [16] 0.0962 | [17] 0.344 | [18] 0.128 | [19] 0.523 | [20] 0.134 | [21] 0.113 | [22] 0.105 | [23] 0.14 | [24] 0.115 | [25] 0.12 | [26] 0.118 | [27] 0.145 | [28] 0.124 | [29] 0.13 | [30] 0.11 | [5] 0.149 | [31] 0.143 | [32] 0.157 | [33] 0.0087 | [34] 0.123 | [35] 0.141 | [36] 0.133 | [37] 0.0913 | [38] 0.168 | [39] 0.131 | [40] 0.135 | [41] 0.122 | [42] 0.0882 | [43] 0.113 | [44] 0.139 | [45] 0.146 | [46] 0.185 | [47] 0.106 | [48] 0.00673 | [49] 0.0964 | [50] 0.119 | [51] 0.1 | [52] 0.165 | [53] 0.11 | [54] 0.115 | [55] 0.133 | [56] 0.161 | [57] 0.131 | [58] 0.11 | [59] 0.118 | [60] 0.123 | [61] 0.106 | [62] 0.0936 | [63] 0.146 | [64] 0.122 | [65] 0.12 | [66] 0.124 | [67] 0.109 | [68] 0.126 | [69] 0.129 | [70] 0.15 | [71] 0.149 | [72] 0.141 | [73] 0.147 | [74] 0.114 | [75] 0.112

Cn1c(=O)c2[nH]c(-c3ccccc3)nc2n(C)c1=O
inactive: [1] 0.995 | S. cerevisiae deletion strains, locus YAL040C, strain CLN3, active compounds read low 0.984 | S. cerevisiae deletion strains, locus YCL061C, strain MRC1 (second series), active compounds read low 0.983 | [3] 0.975 | S. cerevisiae deletion strains, locus YDR363W, strain ESC2, active compounds read low 1.01 | S. cerevisiae deletion strains, locus YER002W, strain NOP16, active compounds read low 0.97 | [4] 1 | S. cerevisiae deletion strains, locus YNL175C, strain NOP13, active compounds read low 0.986 | S. cerevisiae deletion strains, locus YNL197C, strain WHI3, active compounds read low 0.99 | S. cerevisiae deletion strains, locus YNL224C, strain SQS1, active compounds read low 0.992 | S. cerevisiae deletion strains, locus YOR083W, strain WHI5 (second series), active compounds read low 1 | [6] 0.992

O=c1c(-c2ccccc2)c(O)c2cccc3c4c(n1c23)CCCC4
inactive: [7] 0.935 | [8] 0.939 | [9] 0.926 | [10] 0.934 | [11] 0.958 | [12] 0.94 | [13] 0.944 | [2] 0.973 | [14] 0.924 | [15] 0.939 | [17] 0.957 | [19] 0.94 | [23] 0.929 | [24] 0.934 | [25] 0.952 | [27] 0.927 | [34] 0.917 | [36] 0.906 | [38] 0.926 | [44] 0.934 | [50] 0.935 | [52] 0.933 | [53] 0.932 | [55] 0.944 | [57] 0.95 | [58] 0.939 | [60] 0.927 | [65] 0.948 | [69] 0.944 | [71] 0.952 | [72] 0.93 | [73] 0.94 | [75] 0.918
active: [16] 0.39 | [18] 0.823 | [20] 0.342 | [21] 0.304 | [22] 0.459 | [26] 0.233 | [28] 0.439 | [29] 0.266 | [30] 0.172 | [5] 0.139 | [31] 0.182 | [32] 0.186 | [33] 0.314 | [35] 0.272 | [37] 0.243 | [39] 0.336 | [40] 0.26 | [41] 0.485 | [42] 0.414 | [43] 0.323 | [45] 0.283 | [46] 0.26 | [47] 0.376 | [48] 0.263 | [49] 0.318 | [51] 0.56 | [54] 0.282 | [56] 0.278 | [59] 0.167 | [61] 0.195 | [62] 0.249 | [63] 0.382 | [64] 0.25 | [66] 0.246 | [67] 0.305 | [68] 0.273 | [70] 0.228 | [74] 0.732

Source: PubChem BioAssay AID1159580 (chemical genetic matrix, 2015)
